# Data reported in PubChem BioAssay (NCATS).
# Values without a mark were called inactive. Records with an inconclusive call do not appear. Activity calls are given as the source filed them. Calls follow the shape of the dose curve; as a rule, active = well fitted curve in the direction sought with a large enough effect; inconclusive = small, poorly fitted or top-dose-only effect, or another doubt; inactive = no such curve, though single readings can be large; an effect the other way counts as inactive or inconclusive.
# Assay: SDT Cancer Cell Toxicity qHTS against the NCATS CANVASS Library (AID 1347365);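 also: SDT canine glioma cells 500 per well in 1536 well plates; % is scaled to controls: 0 for no effect and ±100 for the full control effect; nearly all actives have a fitted effect of over 60% in size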
# Settings: SDT dog glioma viability, ATP luminescence, 72 h; series mostly up to 46.1 µM; activity change, negative = cytotoxicity: at the top concentration
# Summary of the method: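 SDT dog glioma cells (500/well) exposed to an 11-point compound series for 72 hr at 37C, 5% CO2. Cytotoxicity read as ATP content by CellTiterGlo luminescence; bortezomib titration as control.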
row,Structure (SMILES),"activity change, negative = cytotoxicity"
1,C/C(=C\CC/C(C)=C/CC[C@]1(C)CCc2cc(O)cc(C)c2O1)CC/C=C(\C)C(=O)O,4.1%
2,CC(C)c1ccc2c(c1)CCC1[C@](C)(C(=O)O)CCC[C@]21C (some centres undefined),1.08%
3,O=C(/C=C/C=C/c1ccc2c(c1)OCO2)N1CCCCC1,-20.2% [at 91.4 µM]

# Assay: KB-3-1 Cancer Cell Toxicity qHTS against the NCATS CANVASS Library (AID 1347366); also: nearly all actives have a fitted effect of over 75% in size; as to activity change, negative = cytotoxicity: % is scaled to controls: 0 for no effect and ±100 for the full control effect
# Settings: KB-3-1 viability, CellTiter-Glo luminescence, 72 h; series mostly up to 46.1 µM; activity change, negative = cytotoxicity: at the top concentration
# Summary of the method: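 Seed KB-3-1 cells at 500/well in DMEM with 10% FBS, add compounds, incubate 72 hr at 37C and 5% CO2, then add CellTiter-Glo and read luminescence after 10 minutes.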
Structure (SMILES),outcome,"activity change, negative = cytotoxicity"
C/C(=C\CC/C(C)=C/CC[C@]1(C)CCc2cc(O)cc(C)c2O1)CC/C=C(\C)C(=O)O,inactive,
CC(C)c1ccc2c(c1)CCC1[C@](C)(C(=O)O)CCC[C@]21C (some centres undefined),,2.26%
CC(=O)O[C@H]1C[C@@]2(C)[C@@H](CC[C@H]3[C@@]4(C)C=CC(=O)[C@@H](C)[C@@H]4[C@H](OC(C)=O)C(=O)[C@@]32C)/C1=C(\CCC=C(C)C)C(=O)O,,4.67%
O=C(/C=C/C=C/c1ccc2c(c1)OCO2)N1CCCCC1,,-22.4% [at 91.4 µM]

# Assay: qHTS for ATAD5 Agonist screened against the NCATS CANVASS Library (AID 1347367);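 also: luciferase reporter driven by ATAD5 which rises upon DNA damage; 0% is about no effect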
# Settings: HEK293T ATAD5-luciferase reporter, luminescence, 16 h; series mostly up to 46.1 µM; activation: at the top concentration
# Summary of the method: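 Step one plated reporter cells and let them acclimate 5hr. Step two pinned compounds with MMS as positive and 0.46% DMSO as negative control. After 16hr incubation, fluorescence viability then luminescence were read.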
row,Structure (SMILES),activation
1,C/C(=C\CC/C(C)=C/CC[C@]1(C)CCc2cc(O)cc(C)c2O1)CC/C=C(\C)C(=O)O,0.68%
2,CC(C)c1ccc2c(c1)CCC1[C@](C)(C(=O)O)CCC[C@]21C (some centres undefined),3.41%
3,CC(=O)O[C@H]1C[C@@]2(C)[C@@H](CC[C@H]3[C@@]4(C)C=CC(=O)[C@@H](C)[C@@H]4[C@H](OC(C)=O)C(=O)[C@@]32C)/C1=C(\CCC=C(C)C)C(=O)O,-2.1%
4,O=C(/C=C/C=C/c1ccc2c(c1)OCO2)N1CCCCC1,11% [at 91.4 µM]

# Assay: G06 Cancer Cell Toxicity qHTS against the NCATS CANVASS Library (AID 1347368); also: nearly all actives have a fitted effect of over 60% in size; as to activity change, negative = cytotoxic: % is scaled to controls: 0 for no effect and ±100 for the full control effect
# Settings: G06 dog glioma cells, viability ATP luminescence, 72 h; series mostly up to 91.4 µM; activity change, negative = cytotoxic: at the top concentration
# Summary of the method: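 G06 dog glioma cells, 500 per well, exposed 72 hr at 37C, 5% CO2 to compounds in an 11-point series. Cytotoxicity read as ATP content by CellTiterGlo luminescence.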
Structure (SMILES),outcome,"activity change, negative = cytotoxic"
C/C(=C\CC/C(C)=C/CC[C@]1(C)CCc2cc(O)cc(C)c2O1)CC/C=C(\C)C(=O)O,inactive,
CC(C)c1ccc2c(c1)CCC1[C@](C)(C(=O)O)CCC[C@]21C (some centres undefined),,5.6% [at 46.1 µM]
O=C(/C=C/C=C/c1ccc2c(c1)OCO2)N1CCCCC1,,-28.4%

# Assay: MCF7 Cancer Cell Toxicity qHTS against the NCATS CANVASS Library (AID 1347369); as to activity change, negative = cytotoxicity: % is scaled to controls: 0 for no effect and ±100 for the full control effect
# Settings: MCF7 viability, ATP luminescence (CellTiter-Glo), 72 h; series mostly up to 46 µM; activity change, negative = cytotoxicity: at the top concentration
# Summary of the method: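 Cytotoxicity is measured by ATP content: MCF7 cells at 500 per well receive an 11-point compound series and, after 72 hr at 37C, are lysed with CellTiterGlo for luminescence.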
Structure (SMILES),outcome,"activity change, negative = cytotoxicity"
C/C(=C\CC/C(C)=C/CC[C@]1(C)CCc2cc(O)cc(C)c2O1)CC/C=C(\C)C(=O)O,inactive,
CC(C)c1ccc2c(c1)CCC1[C@](C)(C(=O)O)CCC[C@]21C (some centres undefined),,1.51%
CC(=O)O[C@H]1C[C@@]2(C)[C@@H](CC[C@H]3[C@@]4(C)C=CC(=O)[C@@H](C)[C@@H]4[C@H](OC(C)=O)C(=O)[C@@]32C)/C1=C(\CCC=C(C)C)C(=O)O,,-18%
O=C(/C=C/C=C/c1ccc2c(c1)OCO2)N1CCCCC1,,-28.4% [at 91.3 µM]

# Assay: qHTS for ATAD5 Antagonist screened against the NCATS CANVASS Library (AID 1347370);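 also: HEK293T cells carrying an ATAD5 luciferase reporter co-treated with 10 µM 5-fluorouridine; % is scaled to controls: 0 for no effect and ±100 for the full control effect; nearly all actives have a fitted effect of over 65% in size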
# Settings: HEK293T-ATAD5-luc, 5-FUrd stimulated, luminescence, 16 h; series mostly up to 46.1 µM; activity change, negative = inhibition: at the top concentration
# Summary of the method: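 HEK293T cells with stably integrated ATAD5-luciferase reporter, 2000/well, 5 h attachment; compounds plus 10 µM 5-fluorouridine, 16 h at 37 °C. Luciferase luminescence read, with CellTiter-Fluor viability read first.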
row,Structure (SMILES),"activity change, negative = inhibition"
1,C/C(=C\CC/C(C)=C/CC[C@]1(C)CCc2cc(O)cc(C)c2O1)CC/C=C(\C)C(=O)O,0%
2,CC(C)c1ccc2c(c1)CCC1[C@](C)(C(=O)O)CCC[C@]21C (some centres undefined),1.96%
3,O=C(/C=C/C=C/c1ccc2c(c1)OCO2)N1CCCCC1,0% [at 91.4 µM]

# Assay: J3T Cancer Cell Toxicity qHTS against the NCATS CANVASS Library (AID 1347371);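 as to activity change, negative = cytotoxicity: J3T is a canine glioma cancer cell line seeded at 500 cells per well; % is scaled to controls: 0 for no effect and ±100 for the full control effect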
# Settings: J3T dog glioma viability, ATP luminescence, 72 h; series mostly up to 91.4 µM; activity change, negative = cytotoxicity: at the top concentration
# From the text: Natural products and their derivatives continue to be wellsprings of nascent therapeutic potential. However, many laboratories have limited resources for biological evaluation, leaving their previously isolated or synthesized compounds largely or completely untested. To address this issue, the Canvass library of natural products was assembled (https://tripod.nih.gov/canvass), in collaboration with academic and industry researchers, for quantitative high-throughput screening (qHTS) across a diverse set of cell-based and biochemical assays. The pure (>85% purity by liquid chromatography/mass spectrometry [LC/MS]) Canvass library of 346 natural products were submitted by 45 academic laboratories and companies around the world. We collected pure natural products to circumvent deconvolution and structure elucidation due to time and resource limitations. The library was formatted into 1536-well plates and evaluated in 50 qHTS (in an 11-pnt concentration series) bioassays with broad scope of disease-relevant mechanisms. The resulting data set from 50 different assays was then systematically analyzed to identify overall trends and specific natural products with interesting biological activities. Reported herein are the results of each individual qHTS and their corresponding assay protocol. This assay uses ATP (luminescence) content to measure the cytotoxiciy of compounds on J3T dog glioma cancer cell line. National Center for Advancing Translational Sciences (NCATS), Rockville, MD National Institute of Health (NIH), Bethesda, Maryland
# Cancer Cell Toxicity qHTS protocol: for cell lines G06, J3T, and SDT. 1. In a 1536 well, tissue culture treated white solid bottom plates (Corning 7494), 5 uL of J3T cell solution (final concentration of 500 cells / well) was dispensed using the Multidrop Combi dispenser (Thermo Fisher Scientific) into columns 2, 3, 5-48. 2. […] Luminescence signal was acquired via the ViewLux plate reader (PerkinElmer) using a clear emission filter, 2 sec exposure, and 1x binning settings.
Structure (SMILES),outcome,"activity change, negative = cytotoxicity"
C/C(=C\CC/C(C)=C/CC[C@]1(C)CCc2cc(O)cc(C)c2O1)CC/C=C(\C)C(=O)O,inactive,
CC(C)c1ccc2c(c1)CCC1[C@](C)(C(=O)O)CCC[C@]21C (some centres undefined),inactive,
O=C(/C=C/C=C/c1ccc2c(c1)OCO2)N1CCCCC1,,-3.91%
